The list is not random: actives were taken first. Their share in the collection is about 19%.
DT40 TDP1 no CPT – qHTS for Inhibitors of human tyrosyl-DNA phosphodiesterase 1 (TDP1): qHTS in cells in absence of CPT | Potency, µM (highest dose often 46.2 µM), actives largely listed as inhibitors | DT40 Tdp1-/- hTDP1 cells, no CPT, ATP luminescence, 48 h | actives 15% (n = 420,000); further: nearly all actives have a fitted effect of over 55% in size
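A cellular qHTS used chicken DT40 cells lacking endogenous Tdp1 but carrying stably transfected human TDP1. Compounds were applied without camptothecin, and cell growth kinetics were judged by ATP-dependent luminescence after ≥48 hr.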
TDP1 cell CPT – qHTS for Inhibitors of human tyrosyl-DNA phosphodiesterase 1 (TDP1): qHTS in cells in presence of CPT. Potency, µM (doses to about 46.2 µM), usual class: inhibitors. chicken DT40 Tdp1-/-;hTDP1 cells + 20 nM CPT, ATP luminescence, 48 h. actives 12% (n = 420,000). AID 686979, 2013; further: nearly all actives have a fitted effect of over 55% in size
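Cell growth measured by CellTiter-Glo luminescence after a minimum 48 h, 37 C compound exposure with 20 nM CPT in Tdp1-knockout DT40 cells stably expressing hTDP1, seeded 400/well; qHTS titration format.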
HT1080 IDH1KD tx – qHTS for induction of synthetic lethality in tumor cells producing 2HG: qHTS for the HT-1080-IDH1KD cell line; HT-1080 IDH1 knockdown viability, ATP luminescence, 48 h; Potency, µM (titrated, usually from 46.1 µM), actives largely listed as cytotoxic; actives 2% (n = 360,000); AID 686971, 2013
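Assay cells: HT-1080 with IDH1 knockdown, 750 per well, RPMI/5% FBS. Exposure: 48 h at 37 °C following 2 h pre-incubation. Read: CellTiter-Glo luminescence; fitted concentration-response, curve class assigned.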
HT1080NT lethal – qHTS for induction of synthetic lethality in tumor cells producing 2HG: qHTS for the HT-1080-NT fibrosarcoma cell line | Potency, µM (doses to about 46.1 µM), actives largely listed as cytotoxic | HT-1080-NT fibrosarcoma viability, CellTiter-Glo ATP luminescence, 48 h | actives 1.6% (n = 360,000);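 further: NT is the 2HG producing partner of a matched IDH1 knockdown line; nearly all actives have a fitted effect of over 55% in size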
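Luminescent CellTiter-Glo readout after 48 hours of compound exposure at 37 degrees C defined viability of HT-1080-NT cells. Activity was normalized to DMSO wells and cell-free media wells; concentration-response curves were fitted and assigned curve classes.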
IL-1B inflam inh – qHTS for Inhibitors of Inflammasome Signaling: IL-1-beta AlphaLISA Primary Screen; THP-1 LPS/ATP IL-1B secretion, AlphaLISA, 16 h; hits give low values; activity change, % at 57.5 µM; actives 4.7% (n = 360,000); in the data active means activity change below about -50%; inconclusive means mostly about -30% to -49%
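THP-1 cells pretreated 1 hr with compounds (up to 57.5 uM final), then stimulated with LPS (250 ng/mL final) plus ATP (1.25 mM final); secreted IL-1B measured by AlphaLISA after 16 hr, decreased signal indicating inhibition.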
Of the large screens only hits and unclear results are named; the others gave an inactive call. Unless noted, the call rests on the fitted dose curve; in most records, active means well fitted curve in the direction sought with a large enough effect; inconclusive means small, poorly fitted or top-dose-only effect, or another doubt; inactive means no such curve, though single readings can be large; an effect the other way counts as inactive or inconclusive.

Cc1cccc(NC(=O)Cn2c(=O)n(Cc3ccccc3)c(=O)c3oc4ccccc4c32)c1C	DT40 TDP1 no CPT 3.26µM, TDP1 cell CPT 4.61µM (no result: HT1080 IDH1KD tx, HT1080NT lethal, IL-1B inflam inh)
Cc1cc(C)nc(SCC(=O)N/N=C/c2cccs2)n1	none
COc1ccccc1-c1cnn2c(NCCc3ccccc3)cc(C)nc12	DT40 TDP1 no CPT inconclusive, IL-1B inflam inh inconclusive
Cc1nc(SCc2nc3ccccc3[nH]2)c2oc3ccccc3c2n1	DT40 TDP1 no CPT inconclusive, TDP1 cell CPT 21µM, HT1080 IDH1KD tx inconclusive
Cc1csc(NC(=O)C(C)Oc2ccc(Br)cc2)n1 (stereo unspecified)	DT40 TDP1 no CPT inconclusive
O=C(Nc1ccccc1-c1ccccc1)C12CC3CC(CC(C3)C1)C2	DT40 TDP1 no CPT 14.6µM, TDP1 cell CPT inconclusive, HT1080 IDH1KD tx inconclusive
O=C1/C(=C\c2ccc([N+](=O)[O-])cc2)CCc2ccccc21	DT40 TDP1 no CPT inconclusive, IL-1B inflam inh inconclusive
CN1CCN(C2Cc3cc(F)ccc3Sc3ccc(Cl)cc32)CC1 (stereo unspecified)	DT40 TDP1 no CPT inconclusive, TDP1 cell CPT inconclusive, HT1080 IDH1KD tx inconclusive, IL-1B inflam inh inconclusive
COc1cc(C(=O)Nc2nc(-c3ccc(C)cc3)cs2)ccc1OCC(=O)N1CCOCC1	DT40 TDP1 no CPT 20.6µM, TDP1 cell CPT 23.1µM
Cn1c(=O)[nH]c(=O)c2c1nc(Br)n2C/C=N/Nc1ccccc1	HT1080 IDH1KD tx 5.8µM, HT1080NT lethal 3.7µM
Cc1ccccc1N1C(=O)c2ccccc2N2C(=O)c3ccccc3C12 (stereo unspecified)	DT40 TDP1 no CPT 16µM, TDP1 cell CPT 8.2µM
O=C1CCCN2N=C(SCC(=O)Nc3ccccc3C(F)(F)F)SC2=N1	none
CCOC(=O)C1CCN(C(c2ccccn2)c2c(C)[nH]c3ccccc23)CC1 (stereo unspecified)	DT40 TDP1 no CPT 16.4µM, TDP1 cell CPT 16.4µM, HT1080 IDH1KD tx inconclusive, HT1080NT lethal inconclusive, IL-1B inflam inh -109.9
CC1(C(=O)Nc2cnc3ccccc3c2)CCN1Cc1ccc2c(c1)OCCO2 (stereo unspecified)	DT40 TDP1 no CPT inconclusive, TDP1 cell CPT inconclusive
O=C(Nc1ccc(F)cc1)C(c1cccc(F)c1)N1CCN(Cc2c(F)cccc2Cl)CC1 (stereo unspecified)	DT40 TDP1 no CPT inconclusive, TDP1 cell CPT inconclusive, HT1080NT lethal inconclusive
CC(NC(=O)CN1CCN(C(=O)c2cccs2)CC1)c1ccc(F)cc1F (stereo unspecified)	none
COc1ccc(/C=N\NC(=O)C2C(=O)NCC2c2ccccc2)cc1O (stereo unspecified)	DT40 TDP1 no CPT 16µM, TDP1 cell CPT 7.3µM
O=C(NC(=S)NCc1ccccc1)c1cccc(Cl)c1	DT40 TDP1 no CPT inconclusive
COc1ccc(C(=O)NC(=S)N2CCN(c3ccccc3OC)CC2)cc1	DT40 TDP1 no CPT inconclusive, TDP1 cell CPT inconclusive
CC1(C(=O)NS(=O)(=O)c2ccccc2Cl)CCN1C(=O)C1(c2ccc(Cl)cc2)CCC1 (stereo unspecified)	none
CN(C)c1ccc(/C=N/OC(=O)Nc2ccccc2Cl)cc1	DT40 TDP1 no CPT 15µM, TDP1 cell CPT 8.2µM
COc1ccc2[nH]c(=O)c(CN(Cc3cccnc3)C(=S)NCC3CCCO3)cc2c1 (stereo unspecified)	DT40 TDP1 no CPT 20.6µM, TDP1 cell CPT 18.4µM
CC(C)CN(C(=O)CN(C)CC(=O)Nc1ccccc1C#N)c1c(N)n(CC(C)C)c(=O)[nH]c1=O	none
Cc1ccc(S(=O)(=O)CCC(=O)OCC(=O)c2cc(C)ccc2C)cc1	none
COc1ccc(-c2nnc(-c3cc4ccccc4oc3=O)o2)cc1	DT40 TDP1 no CPT inconclusive
O=C(CC1C(=O)NCCN1Cc1cccc(F)c1)NC1CCCCC1 (stereo unspecified)	none
COc1ccc(CN(C)C(=O)c2cccc(S(=O)(=O)N3CCCc4ccccc43)c2)c(OC)c1OC	DT40 TDP1 no CPT 21µM, TDP1 cell CPT 18µM
CCN(C(=O)CCc1ccccc1)C1CCCCC1	DT40 TDP1 no CPT inconclusive, TDP1 cell CPT inconclusive
Cc1cccc(NC(=O)CSc2nnc(-c3ccco3)c(-c3ccco3)n2)c1C	DT40 TDP1 no CPT inconclusive, IL-1B inflam inh -87
Cc1cc(C(c2nnnn2Cc2ccccc2)N2CCOCC2)c(C)n1-c1ccc2c(c1)OCO2 (stereo unspecified)	DT40 TDP1 no CPT 16µM, TDP1 cell CPT inconclusive, HT1080 IDH1KD tx 10µM, HT1080NT lethal inconclusive, IL-1B inflam inh -97

Screens from PubChem BioAssay.
